Outcome data for eleven compounds are collected here from PubChem BioAssay (EPA / NIEHS).

Molecules are shown by their SMILES. Inconclusive results are not listed. The source made the active and inactive calls. How the source made its calls: active means hit-call score of the fitted dose curve at least 0.9, where 1 is the maximum; inconclusive means response in the unintended direction; inactive means score below 0.9.

In this experiment the target is Agonist Androgen Response Element (ARE), AR (gene 367) (UniProt P10275). The experiment in a line: OT_AR_ARELUC_AG_1440: Odyssey Thera (OT) 24-hour CHO-K1 Luciferase Assay for Agonist Androgen Response Element (ARE) (AID 2283379). On the procedure: OT_AR_ARELUC_AG_1440 is a cell-based, single-readout assay that uses CHO-K1, a chinese hamster ovary cell line, with measurements taken at 24 hours after chemical dosing in a 384-well plate.OT_AR_ARELUC_AG_1440 is one of one assay component(s) measured or calculated from the OT_AR_ARELUC_AG_1440 assay. It is designed to make measurements of luciferase induction, a form of inducible reporter, as detected with bioluminescence signals by Luciferase technology.Data from the assay component OT_AR_ARELUC_AG_1440 was analyzed into 1 assay endpoint. This assay endpoint, OT_AR_ARELUC_AG_1440, was analyzed in the positive analysis fitting direction relative to DMSO as the negative control and baseline of activity. Using a type of inducible reporter, measures of receptor for gain-of-signal activity can be used to understand the reporter gene at the pathway-level as they relate to the gene AR. Furthermore, this assay endpoint can be referred to as a primary readout, because the performed assay has only produced 1 assay endpoint. To generalize the intended target to other relatable targets, this assay endpoint is annotated to the nuclear receptor intended target family, where the subfamily is steroidal.
Sequence of Agonist Androgen Response Element (ARE), AR (gene 367) (P10275 whole entry, looked up): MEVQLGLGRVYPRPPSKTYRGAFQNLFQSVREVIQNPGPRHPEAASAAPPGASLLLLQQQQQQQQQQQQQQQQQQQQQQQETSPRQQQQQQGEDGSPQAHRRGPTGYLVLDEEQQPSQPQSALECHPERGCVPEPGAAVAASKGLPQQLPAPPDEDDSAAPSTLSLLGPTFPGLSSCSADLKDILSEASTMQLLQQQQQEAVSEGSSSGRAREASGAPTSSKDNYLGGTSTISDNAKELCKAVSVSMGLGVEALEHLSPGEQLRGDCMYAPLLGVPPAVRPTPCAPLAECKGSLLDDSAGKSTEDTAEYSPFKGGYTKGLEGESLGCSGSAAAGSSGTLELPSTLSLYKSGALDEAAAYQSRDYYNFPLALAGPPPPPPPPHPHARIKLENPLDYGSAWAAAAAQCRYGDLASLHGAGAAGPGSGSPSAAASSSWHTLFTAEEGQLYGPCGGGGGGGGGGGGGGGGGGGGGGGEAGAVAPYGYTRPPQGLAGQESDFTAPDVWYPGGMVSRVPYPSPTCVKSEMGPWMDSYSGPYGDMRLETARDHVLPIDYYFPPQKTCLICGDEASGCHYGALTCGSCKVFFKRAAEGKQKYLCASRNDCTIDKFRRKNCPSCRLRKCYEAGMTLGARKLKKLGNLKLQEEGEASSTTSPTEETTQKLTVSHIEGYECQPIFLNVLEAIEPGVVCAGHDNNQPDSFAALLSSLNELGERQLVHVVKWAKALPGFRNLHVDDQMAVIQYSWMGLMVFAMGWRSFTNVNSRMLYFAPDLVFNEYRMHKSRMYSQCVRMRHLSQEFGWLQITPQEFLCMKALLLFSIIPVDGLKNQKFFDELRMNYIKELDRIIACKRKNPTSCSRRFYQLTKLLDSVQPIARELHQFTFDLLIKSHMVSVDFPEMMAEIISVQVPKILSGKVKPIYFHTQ
To identify AR agonists, CHO-K1 cells are seeded into a white-walled/white-bottom 384-well plate, followed by treatment with compounds of interest or controls for 24 hours. A luciferase assay mix containing D-luciferin and ATP in PBS is then added to the cells and luminescence quantified on a Luminoskan (Thermo Scientific) luminometer. Modulation of this assay is quantified as an increase in mean luminescence intensity relative to vehicle controls. To evaluate specificity of the AR / ARE-luc assay, several known AR agonists, AR antagonists, and ER-selective compounds were also tested in 5-pt concentration-response format in a minimum of 7 assay plates. OT determined the reproducibility of DHT-induced AR/ARE-luc transcriptional activation with a total of seven 384-well plates run on 2 different days, for 24-h time frames. A minimum of 3 replicate wells were analyzed for each sample with 14 replicate wells for vehicle controls. Luminescence data were captured on the Luminoskan luminometer.
On to `Nc1c(Cl)c(F)nc(OCC(=O)O)c1Cl`, for which the result was inactive.

For the compound `CCCCC(O)(Cn1cncn1)c1ccc(Cl)cc1Cl` (stereo unspecified), the compound was called inactive. The value for `Clc1cccc(C(Cl)(Cl)Cl)n1` was “inactive”; that for `Cc1cnc(C2=NC(C)(C(C)C)C(=O)N2)c(C(=O)O)c1` (stereo unspecified) was “inactive”; that for `COC(=O)c1c(C(F)F)nc(C(F)(F)F)c(C2=NCCS2)c1CC(C)C` was “inactive”. The value for `CC1(C)CCC(=Cc2ccc(Cl)cc2)C1(O)Cn1cncn1` (stereo unspecified) was “inactive”; that for `COCc1cnc(C2=NC(C)(C(C)C)C(=O)N2)c(C(=O)O)c1` (stereo unspecified) was “inactive”; that for `COC(=O)N(C(=O)N1CO[C@@]2(C(=O)OC)Cc3cc(Cl)ccc3C2=N1)c1ccc(OC(F)(F)F)cc1` was “inactive”.

As for `COP(=S)(OC)SCn1nnc2ccccc2c1=O`, the result was inactive. The value for `COc1ccc(-c2ccccc2)cc1NNC(=O)OC(C)C` was “inactive”; that for `CCOP(=O)(OCC)Oc1nc(Cl)c(Cl)cc1Cl` was “inactive”.
